Consider 153 variants from a collection of fitness landscapes (doi:10.1126/science.1257360).

The labels stand for the following.
B1: PhoQ; a variant is named by its letters at X, in order, P23837 (parent)
chain: MKKLLRLFFPLSLRVRFLLATAAVVLVLSLAYGMVALIGYSVSFDKTTFRLLRGESNLFYTLAKWENNKLHVELPENIDKQSPTMTLIYDENGQLLWAQRDVPWLMKMIQPDWLKSNGFHEIEADVNDTSLLLSGDHSIQQQLQEVREDDDDAEMTHSVAVNVYPATSRMPKLTIVVVDTIPVELKSSYMVWSWFIYVLSANLLLVIPLLWVAAWWSLRPIEALAKEVRELEEHNRELLNPATTRELTSLVRNLNRLLKSERERYDKYRTTLTDLTHSLKTPLXXLQXXLRSLRSEKMSVSDAEPVMLEQISRISQQIGYYLHRASMRGGTLLSRELHPVAPLLDNLTSALNKVYQRKGVNISLDISPEISFVGEQNDFVEVMGNVLDNACKYCLEFVEISARQTDEHLYIVVEDDGPGIPLSKREVIFDRGQRVDTLRPGQGVGLAVAREITEQYEGKIVAGESMLGGARMEVIFGRQHSAPKDE

In all, about 140,000 sequences were measured (“enrichment ratio after two sorts for PhoP signalling”: median about 0, highest 2% from about 11 on). The entries come from a sample that favours the highest values as a whole.

Variants of B1 are the subject of this assay. The experiment in a line: enrichment ratio after two sorts for PhoP signalling (ratio (wild type AVST 3.29)); higher = more functional. The following applies: with PhoP (E. coli).
On to AQGT, for which the enrichment ratio is 3.18. As for KSAL, the enrichment ratio was at most 0.25. TSAL: the enrichment ratio came to 13. In the case of FSAL, the enrichment ratio came out at 0.667.

For the variant NVAL, the enrichment ratio was at most 0.25. Consider VRAL, for which the enrichment ratio is at most 0.25. The result for AQAL reads 18.4. Take AHAL: the enrichment ratio was at most 0.25.

As for ASAL, the enrichment ratio is 11.7. Consider MVAL, for which the enrichment ratio was found to be 11.3. For the variant AKAL, the enrichment ratio was determined as 11.1. The value for GVAL was 1.02; that for GNDN was 0.537. As for LWNG, the enrichment ratio is at most 0.25. The result for QKPR reads at most 0.25; that for NSMN, at most 0.25. In the case of RATG, the enrichment ratio is at most 0.25. Turning to NMAL, the enrichment ratio was at most 0.25. The result for MFAL reads at most 0.25. In the case of DMAL, the enrichment ratio was at most 0.25.

On to VLAL, for which the enrichment ratio amounted to 0.925.

On to KCAL, for which the enrichment ratio was at most 0.25. As for TMAL, the enrichment ratio came to 14.

Take MCAL: the enrichment ratio stood at 13.5. Consider KMAL, for which the enrichment ratio is at most 0.25.

In the case of MKAL, the enrichment ratio amounted to 4.45. With FCAL, the enrichment ratio is at most 0.25. As to AMAL, the enrichment ratio was 11.3.

Consider MMAL, for which the enrichment ratio was 13.5. The result for HHKF reads at most 0.25; that for ICEL, at most 0.25. On to LEWF, for which the enrichment ratio is at most 0.25.

As for GLPR, the enrichment ratio is at most 0.25. With HPEC, the enrichment ratio is at most 0.25. TEHC: the enrichment ratio came to 22.1. YTYC: the enrichment ratio is at most 0.25. As to TESC, the enrichment ratio is 13.3. Take QESC: the enrichment ratio was 5.96.

For the variant NEHC, the enrichment ratio is at most 0.25. For the variant KSYC, the enrichment ratio is at most 0.25. Consider YYHC, for which the enrichment ratio was at most 0.25. Turning to TEYC, the enrichment ratio was found to be 12.6.

Turning to TEEC, the enrichment ratio stood at 12.4.

For LWEC, the enrichment ratio is at most 0.25. For NESC, the enrichment ratio is at most 0.25. For the variant YRVI, the enrichment ratio was at most 0.25.

Turning to ETQT, the enrichment ratio was at most 0.25. Take GDCV: the enrichment ratio was found to be 1.12. For the variant HWFI, the enrichment ratio is at most 0.25.

As for VAGY, the enrichment ratio is 1.53. As to NQGE, the enrichment ratio was at most 0.25. As for YYNI, the enrichment ratio was at most 0.25. For MCMI, the enrichment ratio is 4.33. On to IAKS, for which the enrichment ratio is at most 0.25. The result for NMWR reads at most 0.25; that for KAQY, at most 0.25; that for TETC, 24.3. On to TEPC, for which the enrichment ratio is at most 0.25. Take TENK: the enrichment ratio was 5.62.

With PWAR, the enrichment ratio is at most 0.25. In the case of QDFA, the enrichment ratio is at most 0.25. As for SIMI, the enrichment ratio was determined as 17.4.

For the variant KYMI, the enrichment ratio is at most 0.25.

SIWI: the enrichment ratio was at most 0.25. Regarding SPMI, the enrichment ratio is at most 0.25. In the case of SRGE, the enrichment ratio is at most 0.25. STMI: the enrichment ratio was 14.9. The value for LWMI was at most 0.25. The value for QEMI was 65.2; that for KYGE was at most 0.25. As to SWMI, the enrichment ratio is at most 0.25. The result for SIGE reads 16.9; that for WVYV, at most 0.25; that for RSYE, at most 0.25. Regarding DIVY, the enrichment ratio was at most 0.25. For the variant VANA, the enrichment ratio was at most 0.25. As to RKTG, the enrichment ratio was at most 0.25. On to ECNY, for which the enrichment ratio is at most 0.25.

LALQ: the enrichment ratio amounted to 1.26.

With AIVS, the enrichment ratio came out at 12.6. The result for AAVS reads at most 0.25. Consider TKVS, for which the enrichment ratio turned out to be 7.5.

Take WIVS: the enrichment ratio was at most 0.25. For the variant AKVS, the enrichment ratio was found to be 13.5. AHVS: the enrichment ratio is at most 0.25.

For YWKL, the enrichment ratio was at most 0.25. As to HFDQ, the enrichment ratio was at most 0.25. On to TNCH, for which the enrichment ratio was at most 0.25.

Regarding TNHI, the enrichment ratio was at most 0.25. Turning to TNQV, the enrichment ratio was 47.4. As to TNVA, the enrichment ratio was at most 0.25. Consider TNWR, for which the enrichment ratio was at most 0.25. The result for TNNV reads 13.4; that for TNMG, at most 0.25.

As to MNNV, the enrichment ratio was at most 0.25.

As to MNQV, the enrichment ratio was at most 0.25. For the variant TNMI, the enrichment ratio worked out at 11.7.

Turning to TNCV, the enrichment ratio is 10. As to TNMH, the enrichment ratio came to 15.7.

Take TTFC: the enrichment ratio is at most 0.25. The value for IGNC was at most 0.25; that for NNDF was at most 0.25; that for KDQI was at most 0.25. The result for WTKG reads at most 0.25; that for KNQF, at most 0.25; that for FFRV, at most 0.25. For the variant IYFT, the enrichment ratio is at most 0.25. Turning to ECCW, the enrichment ratio was at most 0.25.

Take SVDL: the enrichment ratio stood at 1.56. Consider WHFP, for which the enrichment ratio is at most 0.25. For TNMV, the enrichment ratio was 12.6.

For the variant TNMS, the enrichment ratio came out at 4.8. The result for TNIV reads at most 0.25; that for SRGA, at most 0.25; that for STMA, 4.9.

Turning to KYGA, the enrichment ratio is at most 0.25. As for SEMA, the enrichment ratio was determined as 13.6.

In the case of KYMA, the enrichment ratio was at most 0.25.

SEGA: the enrichment ratio worked out at 12.

Take ALVP: the enrichment ratio is at most 0.25. The result for HAVN reads at most 0.25; that for FQPY, at most 0.25. Consider AESH, for which the enrichment ratio amounted to 1.31. The result for AEGL reads 1.47; that for AWCD, at most 0.25; that for AECD, 17. On to QECD, for which the enrichment ratio is at most 0.25. Turning to AEES, the enrichment ratio was at most 0.25.

On to AEWV, for which the enrichment ratio was at most 0.25.

In the case of AESI, the enrichment ratio was determined as 25.1. The value for AECL was 20.9; that for AECV was 21.4; that for AESR was 3.86.

As for AEPL, the enrichment ratio is at most 0.25. The value for DTCP was at most 0.25; that for FCNA was at most 0.25; that for VDPQ was at most 0.25. As for GHKH, the enrichment ratio is at most 0.25.

For IWMV, the enrichment ratio is at most 0.25. Consider MRYG, for which the enrichment ratio is at most 0.25. With VCGI, the enrichment ratio is at most 0.25. In the case of VANS, the enrichment ratio is at most 0.25.

On to KPRL, for which the enrichment ratio was at most 0.25.

AECK: the enrichment ratio was at most 0.25. Regarding AECA, the enrichment ratio was found to be 42.4.

On to AECS, for which the enrichment ratio amounted to 39.5. Take AECQ: the enrichment ratio turned out to be 30.9. AEIF: the enrichment ratio stood at 18.6. For the variant AECG, the enrichment ratio was at most 0.25.

ADIF: the enrichment ratio was at most 0.25.

As to AIIF, the enrichment ratio is at most 0.25. Regarding AECI, the enrichment ratio is 4.88. The value for AECP was at most 0.25.
